Test results from PubChem BioAssay AID504329 (Southern Research Specialized Biocontainment Screening …, 2011).
The campaign covered roughly 340,000 compounds. About 1,000 (0.29%) were called active. Not all results are given here. Measured potencies and affinities stand elsewhere. Unmarked numbers belong to inactive results. Cut-off read from the data, not from the text of the source: inconclusive = inhibition above about 27% without an active follow-up result; inactive = below that.

Experiment: NS1A inhibition, H1N1 influenza, cell based functional assay (AID 504329)
Conditions: percent inhibition, at 12.5 µM, stronger effect = higher value
`ClCC1CSC(=NC23CC4CC(CC(C4)C2)C3)O1` (configuration not stated) showed an inhibition of -6.27%. For `N#CC(C#N)=c1ccc2c(c1)N1C(c3ccccc3)=CC(c3ccccc3)C3CCCCC31N=2` (configuration not stated), the inhibition was -4.24%. For `C1=CC2=NC34CCCCC3CC3=C(CCCC3)N4C2=CC1=NC1CCCCC1` (configuration not stated), the inhibition was 4.56%. For `C=CCN(c1ccccc1)S(=O)(=O)c1cccc(C(=O)NCC(c2ccc(OC)cc2)N2CCCCC2)c1` (configuration not stated), the inhibition was 3.3%. With `COc1ccccc1NS(=O)(=O)c1ccc(N/N=C/c2c(C)nn(-c3ccccc3)c2N2CCCC2)c([N+](=O)[O-])c1` the inhibition was 8.44%. Compound `CC(=O)Nc1ccc(C=NNc2ccc(S(=O)(=O)Nc3ccccc3C(=O)O)cc2[N+](=O)[O-])cc1` has an inhibition of 15.1%. Work on `COc1ccc(C=NNc2ccc(S(=O)(=O)Nc3ccccc3C(=O)O)cc2[N+](=O)[O-])c(OC)c1` yielded an inhibition of 20.4%. `CSc1ccc(C=NNc2ccc(S(=O)(=O)Nc3ccccc3C(=O)O)cc2[N+](=O)[O-])cc1` gave an inhibition of 3.57%. Compound `COc1cc(C=NNc2ccc(S(=O)(=O)Nc3ccccc3C(=O)O)cc2[N+](=O)[O-])ccc1O` has an inhibition of 14.4%. Work on `Cc1ccc(NC(=S)NNc2ccc([N+](=O)[O-])cc2S(=O)(=O)Nc2ccccc2C(=O)O)cc1C` yielded an inhibition of 26.1%. With `COC(=O)Nc1ccc(S(=O)(=O)N2CCC(C(=O)N3CCCCC3C)CC2)cc1` (configuration not stated) the inhibition was -11.1%. In the case of `COc1ccccc1NS(=O)(=O)c1cc(C(=O)NCC(C)(C)N2CCOCC2)ccc1C`, the inhibition was -2.2%. With `CCOc1ccc(CN(CC)C(=O)Cc2c[nH]c3ccccc23)cc1OC` the inhibition was -0.83%. `O=C(O)[C@H](Cc1ccccc1)N1C(=O)c2ccncc2C1=O` gave an inhibition of -6.13%. For `CC(=O)c1c(C)[nH]c(C(=O)OCC(=O)NCc2ccc3c(c2)OCO3)c1C`, the inhibition was -0.39%. With `CCN=C1SC(CC(=O)NC(N)=O)C(=O)N1CC` (configuration not stated) the inhibition was 0.98%. `O=C(O)CNC(=O)CC1S/C(=N/N=C2/NC(=O)CS2)NC1=O` (configuration not stated) gave an inhibition of 16.4%. For `NC(=O)NC(=O)CC1S/C(=N/N=C2/NC(=O)CS2)NC1=O` (configuration not stated), the inhibition was 5.04%. Work on `NC1=NC(=O)C(CC(=O)NCc2ccccc2)S1` (configuration not stated) yielded an inhibition of 2.63%. `CCN(CC)CCOc1ccccc1C(C)=O` showed an inhibition of -6.91%. With `COc1ccc(CNC(=O)C(C)Sc2ccc(S(=O)(=O)N3CCOCC3)cn2)cc1` (configuration not stated) the inhibition was -8.84%. For `CN(C)C(=O)C(OC(=O)c1ccc2c(c1)CCCC2)c1ccccc1` (configuration not stated), the inhibition was -4.12%. `Nc1cc([N+](=O)[O-])ccc1OCc1ccccc1` showed an inhibition of -17.4%. `CC(=O)Nc1ccc(OCc2ccccc2)cc1[N+](=O)[O-]` showed an inhibition of -2.5%. `S=C(Nc1ccc(Cl)cc1)Nc1ccc2c(c1)OCCO2` gave an inhibition of -3.12%. With `COc1ccc(OC)c(S(=O)(=O)Nc2c(C)cccc2C)c1` the inhibition was -4.66%. With `CCCNC1=C(N(C(C)=O)c2cccc(F)c2)C(=O)c2ccccc2C1=O` the inhibition was -1.3%. Compound `CC(=O)N(Cc1ccc(F)cc1)c1cccc(C)c1C` has an inhibition of 5.28%. With `O=C1C(Cl)=C(NCCc2ccccc2)C(=O)c2ccccc21` the inhibition was 28.7%. Work on `CN(CC(=O)NCCc1ccc(F)cc1)Cc1ccccc1` yielded an inhibition of 0.42%. `O=C1C=C(Nc2ccc(Cl)cc2)CC(c2ccccc2)C1` (configuration not stated) gave an inhibition of 1.69%. `CC(C)CCN1C(Nc2ccccc2)=NC[C@@H]1Cc1ccccc1` gave an inhibition of -9.63%. In the case of `COC(=O)c1cc2ccccn2c2c(C(=O)OC)c(C(=O)OC)cc1-2`, the inhibition was 16.8%. For `COC(=O)c1cc2c(-c3ccccc3)c(C)c3ccccn3c-2c1C(=O)OC`, the inhibition was 26.4%. Work on `CC(=O)NC1c2ccccc2C(=O)N1Cc1ccccc1` (configuration not stated) yielded an inhibition of -3.85%. `O=[N+]([O-])c1ccc(/C=N/Nc2nc(NCc3ccccc3)nc(N3CCOCC3)n2)cc1` gave an inhibition of -9.38%. In the case of `O=[N+]([O-])c1cccc(/C=N/Nc2nc(NCc3ccccc3)nc(N3CCOCC3)n2)c1`, the inhibition was 0.07%. `COc1ccc(NC(=O)[C@H](CCS(C)(=O)=O)N2Cc3ccccc3C2=O)c(OC)c1` showed an inhibition of 28.3%. For `C[C@H](OC(=O)c1[nH]cnc1C(=O)N1CCN(C(=O)OC(C)(C)C)CC1)c1ccccc1`, the inhibition was -7.71%. Work on `CC1=NN(c2ccc(C(=O)O)cc2)C(=O)/C1=C/c1ccc(-c2ccccc2F)o1` yielded an inhibition of 23.6%. `CC1=NN(c2ccc(Cl)c(C(=O)O)c2)C(=O)/C1=C\c1ccc(-c2ccc(C(=O)O)cc2)o1` showed an inhibition of 19.4%. Compound `CC(=O)Nc1ccc(S(=O)(=O)N2CCC3(CC2)OCCO3)cc1` has an inhibition of 4.94%. `COC(=O)c1ccc2c(c1)C(=O)/C(=C/c1ccc(O)cc1)O2` showed an inhibition of -8.68%. For `COC(=O)c1ccc(O)cc1`, the inhibition was -1.72%. With `COC(=O)c1ccc2c(c1)C(C)(C)C(/C=C/c1ccc(OC)c(OC)c1OC)=[N+]2C` the inhibition was 4.08%. `COC(=O)c1ccc2nc(C)c(C)nc2c1` showed an inhibition of -1.98%. `CNC(=O)c1c(C)noc1C` showed an inhibition of -6.29%. Compound `Clc1ccc(SCc2cc(N3CCOCC3)nc(-c3ccccn3)n2)cc1` has an inhibition of -0.35%. Work on `Clc1ccc(SCc2cc(Cl)nc(-c3ccccc3)n2)cc1` yielded an inhibition of 3.7%. Work on `COc1ccccc1N/C=C(\C#N)c1nc2ccccc2[nH]1` yielded an inhibition of 10.7%. `O=C(/C(=N\Nc1ccc(Br)cc1)Sc1nnnn1-c1ccccc1)c1ccccc1` showed an inhibition of 4.24%. In the case of `Cc1cc(=O)[nH]c(N=N/C(=N/Nc2ccc(O)cc2)c2ccccc2)n1`, the inhibition was 13.6%. With `C/C(=N\Nc1ccc(C(=O)O)cc1)c1ccc(Br)cc1` the inhibition was -17.3%. Work on `COc1ccc(N/N=C(/N=Nc2nc(C)cc(=O)[nH]2)c2ccccc2)cc1` yielded an inhibition of 26.3%. For `COc1ccc(S(=O)(=O)N2CCOC2CNC(=O)C(=O)NCCc2ccccc2)cc1OC` (configuration not stated), the inhibition was 2.48%. For `Cc1ccc(C)n1-n1cnc2sc3c(c2c1=O)CCC3`, the inhibition was 0.86%. Work on `COc1ccccc1C(CNC(=O)c1ccc(S(=O)(=O)N2CCCCC2)cc1)N(C)C` (configuration not stated) yielded an inhibition of -6.72%.
